{"source": "paper PMC7862700", "about": "“An all-to-all approach to the identification of sequence-specific readers for epigenetic DNA modifications on cytosine”", "experiment_in_all_cases": "DAPPL (digital affinity profiling via proximity ligation, sequencing); 10 mM Tris-HCl pH 7.5, 50 mM NaCl, 1 mM DTT, 4% glycerol, room temperature, 30 min; GST-TFs on glutathione beads, 16-mer random dsDNA library, 0.1% formaldehyde crosslink after washing; high values mean tight binding", "details_in_all_cases": "protein: recombinant; tags: N-terminal GST; dsDNA, one strand shown", "key": {"ELK1": {"target": "T1, ELK1 (Homo sapiens, UniProt P19419 1-428)", "T1 sequence": "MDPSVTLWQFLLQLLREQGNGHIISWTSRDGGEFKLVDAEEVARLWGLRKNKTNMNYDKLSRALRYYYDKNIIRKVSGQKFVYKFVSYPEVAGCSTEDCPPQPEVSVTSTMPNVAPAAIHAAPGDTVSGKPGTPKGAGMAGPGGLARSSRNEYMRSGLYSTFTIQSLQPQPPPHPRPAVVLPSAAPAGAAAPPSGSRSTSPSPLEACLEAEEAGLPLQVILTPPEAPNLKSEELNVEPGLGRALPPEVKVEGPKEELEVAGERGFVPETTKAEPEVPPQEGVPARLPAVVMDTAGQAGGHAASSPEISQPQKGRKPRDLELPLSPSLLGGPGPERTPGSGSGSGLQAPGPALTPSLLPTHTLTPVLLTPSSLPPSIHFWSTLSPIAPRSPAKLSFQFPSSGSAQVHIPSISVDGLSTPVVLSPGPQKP", "summary_of_the_method": "(§1)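 Yeast served to express human transcription factors as GST fusions, which were then captured on glutathione beads and labelled with DNA barcodes. Pooled with a tag-only sample, they were incubated with 200 nmole of a 16-mer random double-stranded DNA library for 30 min at room temperature in Tris/NaCl/DTT/glycerol buffer, washed, crosslinked with 0.1% formaldehyde, ligated by proximity, amplified by PCR and sequenced. Dividing each hexamer's read frequency for a factor by its frequency for the tag-only sample gives the binding signal.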"}, "GABPA": {"target": "T2, GABPA (Homo sapiens, UniProt Q06546 1-454)", "T2 sequence": "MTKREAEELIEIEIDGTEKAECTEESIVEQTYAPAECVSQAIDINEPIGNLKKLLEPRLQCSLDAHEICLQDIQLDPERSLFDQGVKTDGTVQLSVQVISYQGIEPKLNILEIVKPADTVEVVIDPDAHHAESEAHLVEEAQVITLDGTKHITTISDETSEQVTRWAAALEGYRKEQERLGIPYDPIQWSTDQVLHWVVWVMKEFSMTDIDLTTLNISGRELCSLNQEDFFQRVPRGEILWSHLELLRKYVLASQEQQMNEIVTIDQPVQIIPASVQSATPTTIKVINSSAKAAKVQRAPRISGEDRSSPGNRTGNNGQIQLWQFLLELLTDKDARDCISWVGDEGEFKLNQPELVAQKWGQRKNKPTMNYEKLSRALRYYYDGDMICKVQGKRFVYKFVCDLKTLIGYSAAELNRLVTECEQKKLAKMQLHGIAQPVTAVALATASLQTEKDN", "summary_of_the_method": "as §1"}, "ERG": {"target": "T3, ERG (Homo sapiens, UniProt P11308 1-479)", "T3 sequence": "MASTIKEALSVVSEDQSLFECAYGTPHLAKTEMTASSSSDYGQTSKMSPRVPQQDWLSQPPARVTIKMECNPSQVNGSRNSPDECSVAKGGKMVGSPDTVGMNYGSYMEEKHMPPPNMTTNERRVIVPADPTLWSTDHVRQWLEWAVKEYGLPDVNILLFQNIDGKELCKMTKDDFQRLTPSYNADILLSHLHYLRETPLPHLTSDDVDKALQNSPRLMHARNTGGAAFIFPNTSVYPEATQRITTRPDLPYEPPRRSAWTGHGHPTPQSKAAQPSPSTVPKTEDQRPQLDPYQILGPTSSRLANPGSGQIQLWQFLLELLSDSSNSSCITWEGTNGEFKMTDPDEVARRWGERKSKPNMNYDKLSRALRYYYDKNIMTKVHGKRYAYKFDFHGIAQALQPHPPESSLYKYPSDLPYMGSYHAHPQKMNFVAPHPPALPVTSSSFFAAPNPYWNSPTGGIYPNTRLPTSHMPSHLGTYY", "summary_of_the_method": "as §1"}, "ELF1": {"target": "ELF1 (Homo sapiens, UniProt P32519 1-619)", "sequence (P32519 whole entry)": "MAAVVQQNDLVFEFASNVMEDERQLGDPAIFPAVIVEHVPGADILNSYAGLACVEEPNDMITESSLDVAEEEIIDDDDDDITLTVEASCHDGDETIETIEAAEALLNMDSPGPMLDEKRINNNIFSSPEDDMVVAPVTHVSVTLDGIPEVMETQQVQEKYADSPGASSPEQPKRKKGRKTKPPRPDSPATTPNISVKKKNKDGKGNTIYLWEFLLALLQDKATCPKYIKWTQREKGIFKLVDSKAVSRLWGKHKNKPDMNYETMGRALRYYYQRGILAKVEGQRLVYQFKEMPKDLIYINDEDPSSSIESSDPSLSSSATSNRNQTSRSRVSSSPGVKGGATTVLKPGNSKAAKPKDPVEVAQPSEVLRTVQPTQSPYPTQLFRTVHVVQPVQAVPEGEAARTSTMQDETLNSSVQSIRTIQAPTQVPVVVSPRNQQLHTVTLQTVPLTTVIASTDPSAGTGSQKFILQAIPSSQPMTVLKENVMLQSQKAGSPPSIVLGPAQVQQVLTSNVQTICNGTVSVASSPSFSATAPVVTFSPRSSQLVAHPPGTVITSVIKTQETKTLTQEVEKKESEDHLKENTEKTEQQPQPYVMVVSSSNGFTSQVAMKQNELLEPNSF", "summary_of_the_method": "as §1"}, "EHF": {"target": "T4, EHF (Homo sapiens, UniProt Q9NZC4 1-300)", "T4 sequence": "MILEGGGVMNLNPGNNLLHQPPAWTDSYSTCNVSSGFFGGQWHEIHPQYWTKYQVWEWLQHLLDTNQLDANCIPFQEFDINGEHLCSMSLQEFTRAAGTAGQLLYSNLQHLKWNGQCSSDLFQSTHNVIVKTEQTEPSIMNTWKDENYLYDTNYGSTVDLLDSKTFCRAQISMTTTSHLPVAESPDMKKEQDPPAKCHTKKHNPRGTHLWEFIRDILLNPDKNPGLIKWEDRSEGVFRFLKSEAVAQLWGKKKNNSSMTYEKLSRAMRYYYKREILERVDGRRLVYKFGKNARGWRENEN", "summary_of_the_method": "as §1"}, "SPIB": {"target": "SPIB (Homo sapiens, UniProt Q01892 1-262)", "sequence (Q01892 whole entry)": "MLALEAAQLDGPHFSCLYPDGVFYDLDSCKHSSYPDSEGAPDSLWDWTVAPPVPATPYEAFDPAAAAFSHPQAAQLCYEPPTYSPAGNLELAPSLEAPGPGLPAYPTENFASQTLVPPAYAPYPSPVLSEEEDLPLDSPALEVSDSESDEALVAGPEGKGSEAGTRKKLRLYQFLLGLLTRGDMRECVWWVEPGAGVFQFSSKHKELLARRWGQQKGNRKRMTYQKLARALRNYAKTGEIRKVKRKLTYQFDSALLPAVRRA", "summary_of_the_method": "as §1"}, "FEV": {"target": "T5, FEV (Homo sapiens, UniProt Q99581 1-238)", "T5 sequence": "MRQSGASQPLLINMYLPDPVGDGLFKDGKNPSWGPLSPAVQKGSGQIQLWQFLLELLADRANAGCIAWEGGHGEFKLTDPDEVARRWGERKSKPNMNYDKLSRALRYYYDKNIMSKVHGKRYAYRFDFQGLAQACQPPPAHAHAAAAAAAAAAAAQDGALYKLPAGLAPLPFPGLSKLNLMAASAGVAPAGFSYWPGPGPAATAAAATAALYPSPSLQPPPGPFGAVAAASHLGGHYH", "summary_of_the_method": "as §1"}, "ETV5": {"target": "ETV5 (Homo sapiens, UniProt P41161 1-510)", "sequence (P41161 whole entry)": "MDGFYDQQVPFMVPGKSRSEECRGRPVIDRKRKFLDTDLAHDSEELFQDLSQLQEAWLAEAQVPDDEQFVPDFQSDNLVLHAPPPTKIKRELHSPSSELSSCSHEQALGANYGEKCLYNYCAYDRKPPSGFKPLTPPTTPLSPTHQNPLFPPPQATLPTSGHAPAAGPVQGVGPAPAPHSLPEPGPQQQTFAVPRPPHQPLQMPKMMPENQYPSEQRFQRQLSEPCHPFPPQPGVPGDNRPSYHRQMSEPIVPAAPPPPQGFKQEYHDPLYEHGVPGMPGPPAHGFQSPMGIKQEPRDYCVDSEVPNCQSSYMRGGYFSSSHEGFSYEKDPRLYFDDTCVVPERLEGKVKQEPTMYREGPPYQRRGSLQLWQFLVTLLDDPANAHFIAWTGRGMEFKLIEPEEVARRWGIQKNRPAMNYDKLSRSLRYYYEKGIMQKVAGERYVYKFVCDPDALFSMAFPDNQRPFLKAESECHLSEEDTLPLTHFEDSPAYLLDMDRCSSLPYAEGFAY", "summary_of_the_method": "as §1"}, "ELF4": {"target": "ELF4 (Homo sapiens, UniProt Q99607 1-663)", "sequence (Q99607 whole entry)": "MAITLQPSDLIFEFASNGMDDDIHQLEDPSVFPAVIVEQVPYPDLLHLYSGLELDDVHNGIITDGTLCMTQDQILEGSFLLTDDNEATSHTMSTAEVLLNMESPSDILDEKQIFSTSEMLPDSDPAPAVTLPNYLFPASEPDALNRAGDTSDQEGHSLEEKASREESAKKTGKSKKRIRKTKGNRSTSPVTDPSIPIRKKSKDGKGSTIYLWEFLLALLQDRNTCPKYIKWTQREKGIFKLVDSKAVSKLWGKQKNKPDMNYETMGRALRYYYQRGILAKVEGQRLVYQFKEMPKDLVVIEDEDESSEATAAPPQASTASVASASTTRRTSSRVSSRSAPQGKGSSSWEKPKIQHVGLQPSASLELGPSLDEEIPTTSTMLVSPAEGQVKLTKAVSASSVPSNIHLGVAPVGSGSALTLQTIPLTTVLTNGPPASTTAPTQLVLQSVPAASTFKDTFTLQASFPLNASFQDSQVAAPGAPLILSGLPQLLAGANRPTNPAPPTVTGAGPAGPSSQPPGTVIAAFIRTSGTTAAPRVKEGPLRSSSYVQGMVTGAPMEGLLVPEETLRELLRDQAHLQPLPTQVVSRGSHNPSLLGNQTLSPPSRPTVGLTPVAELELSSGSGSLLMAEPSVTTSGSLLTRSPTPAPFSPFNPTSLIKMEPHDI", "summary_of_the_method": "as §1"}, "ELK4": {"target": "T6, ELK4 (Homo sapiens, UniProt P28324-2 1-405)", "T6 sequence": "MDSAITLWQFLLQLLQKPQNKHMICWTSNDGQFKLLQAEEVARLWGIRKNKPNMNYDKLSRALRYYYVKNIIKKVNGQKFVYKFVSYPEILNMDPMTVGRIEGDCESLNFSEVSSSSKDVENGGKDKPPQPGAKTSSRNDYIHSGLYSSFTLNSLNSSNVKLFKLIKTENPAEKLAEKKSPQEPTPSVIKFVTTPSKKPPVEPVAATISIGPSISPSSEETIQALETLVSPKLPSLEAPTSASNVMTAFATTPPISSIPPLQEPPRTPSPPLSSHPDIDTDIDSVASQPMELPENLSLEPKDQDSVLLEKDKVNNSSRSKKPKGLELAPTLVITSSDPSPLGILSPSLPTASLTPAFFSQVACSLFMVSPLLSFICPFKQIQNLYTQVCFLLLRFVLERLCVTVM", "summary_of_the_method": "as §1"}}, "data": [{"sequence": "GCTATC", "values": [{"measurement": "binding signal", "setting": "ELK1", "value": "1.07 fold enrichment (6-mer frequency, TF over GST control)"}, {"measurement": "binding signal", "setting": "GABPA", "value": "1.1 fold enrichment (6-mer frequency, TF over GST control)"}, {"measurement": "binding signal", "setting": "ERG", "value": "1.13 fold enrichment (6-mer frequency, TF over GST control)"}, {"measurement": "binding signal", "setting": "ELF1", "value": "1.14 fold enrichment (6-mer frequency, TF over GST control)"}, {"measurement": "binding signal", "setting": "EHF", "value": "1.14 fold enrichment (6-mer frequency, TF over GST control)"}, {"measurement": "binding signal", "setting": "SPIB", "value": "1.1 fold enrichment (6-mer frequency, TF over GST control)"}, {"measurement": "binding signal", "setting": "FEV", "value": "1.08 fold enrichment (6-mer frequency, TF over GST control)"}, {"measurement": "binding signal", "setting": "ETV5", "value": "1.09 fold enrichment (6-mer frequency, TF over GST control)"}, {"measurement": "binding signal", "setting": "ELF4", "value": "1.14 fold enrichment (6-mer frequency, TF over GST control)"}, {"measurement": "binding signal", "setting": "ELK4", "value": "1.13 fold enrichment (6-mer frequency, TF over GST control)"}]}]}
